Where “and” joins values, the source holds several entries; their conditions need not be identical. Identical values can stand only once. Hit rate of the full screen: of about 16,000 compounds, about 5,100 (32%) were called active. About 25% were inconclusive and are not listed. The call rests on the fitted dose curve; in most records, active means well fitted curve in the direction sought with a large enough effect; inconclusive means small, poorly fitted or top-dose-only effect, or effect the other way; inactive means no such curve, though single readings can be large or run the other way. This is one part of the list. Where a structure was tested more than once in an assay, its records may differ in their call.

The AC50 is the midpoint of the concentration-response curve, whichever way the signal moves.
On the % scale 0 is the no-effect control and ±100 the full control effect.

For the assay, the target named is Cytochrome P450 3A4 (Homo sapiens) (UniProt P08684). Kind of assay: Cytochrome panel assay with activity outcomes. The conditions noted are these: recombinant CYP, pro-luciferin dealkylation, luminescence, p450-cyp3a4; series mostly up to 57.1 µM.
Chain of Cytochrome P450 3A4 (Homo sapiens) (P08684 whole entry, looked up): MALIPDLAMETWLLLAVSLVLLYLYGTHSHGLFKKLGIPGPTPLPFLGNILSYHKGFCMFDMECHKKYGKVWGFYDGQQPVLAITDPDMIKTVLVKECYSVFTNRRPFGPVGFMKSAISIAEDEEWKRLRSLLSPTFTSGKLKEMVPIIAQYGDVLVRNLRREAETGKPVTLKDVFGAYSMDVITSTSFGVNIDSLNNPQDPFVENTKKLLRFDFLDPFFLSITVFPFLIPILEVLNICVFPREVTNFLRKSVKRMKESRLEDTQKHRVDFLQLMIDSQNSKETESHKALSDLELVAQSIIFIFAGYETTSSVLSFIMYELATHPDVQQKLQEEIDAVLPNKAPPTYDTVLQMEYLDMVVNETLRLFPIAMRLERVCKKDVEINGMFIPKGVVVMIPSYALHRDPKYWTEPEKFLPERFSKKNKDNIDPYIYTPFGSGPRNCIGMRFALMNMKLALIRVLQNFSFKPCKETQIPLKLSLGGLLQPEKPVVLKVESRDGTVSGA
On to `NCC[C@H](O)C(=O)N[C@H]1C[C@@H](N)[C@@H](O[C@H]2O[C@@H](CN)[C@@H](O)[C@@H](O)[C@@H]2N)[C@@H](O[C@H]2O[C@@H](CO)[C@@H](O)[C@@H]2O)[C@@H]1O`, for which the activity, negative = inhibition is -10.2% [at 25.6 µM] (inactive).
In the case of `N[C@@H](CCCCP(=O)(O)O)C(=O)O`, the activity, negative = inhibition result is “inactive”.
As for `Cc1sc2ccccc2c1CC1=NCCN1`, the activity, negative = inhibition entry was “inactive”.
Turning to `Nc1nc(OCc2ccccc2)c2[nH]cnc2n1`, the AC50 was 7.94 µM (active).
Turning to `COC(=O)[C@H]1C(=O)c2ccccc2O[C@@](C(=O)OC)(c2ccccc2)[C@@H]1c1ccccc1`, the AC50 was 3.98 µM (active).
Consider `O=C(C[n+]1ccc2ccccc2c1)c1ccc2ccc3ccccc3c2c1`, for which the activity, negative = inhibition is -29.1% [at 11.4 µM] (inactive).
Turning to `O=C(Nc1ccc(Cl)cc1)Nc1nccs1`, the activity, negative = inhibition was -2.97% [at 2.29 µM] (inactive).
Still for that read-out and setting: the same measure for `CO[C@H]1C=C2CCN(C)[C@@H]2[C@@H]2c3cc4c(cc3C(=O)O[C@H]21)OCO4`: -22.2% [at 25.6 µM] (inactive).
For the compound `S=P(C1CCCCC1)(C1CCCCC1)[C@H](c1cccnc1)N1CCCC1`, the AC50 is 3.16 µM (active).
For `CS(=O)(=O)O[C@H]1CN2CCC1CC2`, the activity, negative = inhibition is -6.57% [at 11.4 µM] (inactive).
With `CCCCc1nc2ccccc2c(=O)n1-c1ccccc1[N+](=O)[O-]`, the AC50 is 15.8 µM (active).
Regarding `Cc1nccc2c1[nH]c1ccccc12`, the AC50 entry was “inactive and 3.98 µM (active)”.
Turning to `CCC1(CC)C(=O)C=CNC1=O`, the activity, negative = inhibition entry was “inactive”.
On to `COc1ccn(C)c(=O)c1C#N`, for which the activity, negative = inhibition was -6.41% [at 25.6 µM] (inactive).
For the compound `C[C@@H]1O[C@H](O[C@H]2C[C@@H](O)[C@@]3(CO)[C@H]4[C@@H](O)C[C@]5(C)[C@@H](C6=CC(=O)OC6)CC[C@]5(O)[C@H]4CC[C@]3(O)C2)[C@@H](O)[C@H](O)[C@@H]1O`, the activity, negative = inhibition result was “inactive”.
`Cc1ccc2c(c1)N(CCC(=O)N1CCC3(CC1)OCCO3)C(=O)C(C)O2` (stereo not given): the AC50 is 2 µM (active).
On to `COCOc1ccc(Br)cc1C(=O)/C=C\c1ccc2c(c1)OCO2`, for which the AC50 was 3.16 µM (active).
`COc1cc2c3cc1Oc1cc(ccc1O)C[C@@H]1c4c(cc(OC)c(O)c4Oc4cccc(c4)C[C@H]3N(C)CC2)CC[N+]1(C)C`: the activity, negative = inhibition was -9.52% [at 25.6 µM] (inactive).
With `O=C(O)CCCc1ccc(N(CCCl)CCCl)cc1`, the activity, negative = inhibition entry was “inactive”.
As to `CS(=N)(=O)CC[C@@H](N)C(=O)O` (stereo not given in full), the activity, negative = inhibition result is “inactive”.
For the compound `c1cncc([C@@H]2CCCCN2)c1`, the activity, negative = inhibition entry is “inactive”.
Turning to `COc1ccc(C(=O)c2c(C)n(CCN3CCOCC3)c3cc(I)ccc23)cc1`, the AC50 is 5.01 µM (active).
Take `CCCN1CCC[C@@H]2Cc3[nH]ncc3C[C@H]21`: the activity, negative = inhibition result is “inactive”.
Regarding `N[C@H](CCCCCP(=O)(O)O)C(=O)O`, the activity, negative = inhibition result was “inactive”.
`O=P(Nc1c(Cl)cccc1Cl)(c1ccccc1)c1nc2c(s1)CCCC2` (stereo not given): the AC50 was 11.2 µM (active).
Consider `C=CCn1c(O)c(C(CC)=NC2CC2)c(=O)[nH]c1=O`, for which the activity, negative = inhibition was -14.9% [at 2.29 µM] (inactive).
Turning to `CC1(C)N(O)C(c2ccc(C(=O)O)cc2)=[N+]([O-])C1(C)C`, the activity, negative = inhibition result was “inactive”.
Take `CCCCCCCCCCCCCC(=O)O[C@H]1[C@@H](C)[C@@]2(O)[C@@H](C=C(CO)C[C@]3(O)C(=O)C(C)=C[C@@H]23)C2C(C)(C)[C@]21OC(C)=O` (stereo not given in full): the concentration at half-maximal activity (AC50) is 25.1 µM (active).
In the case of `NCc1cc(=O)[nH]o1`, the activity, negative = inhibition entry was “inactive”.
The same measure, in the same setting: the same measure for `c1ccc2cc(CC3=NCCN3)ccc2c1`: “inactive”.
On to `COc1cc2c(cc1OC)[C@H](C)NCC2`, for which the activity, negative = inhibition is -4.58% [at 25.6 µM] (inactive).
Same read-out and setting: the same measure for `C=C1CC[C@H](O)C/C1=C/C=C1\CCC[C@]2(C)[C@H]1CC[C@H]2[C@@H](C)CCCC(C)C`: “inactive”; for `CCN(CC)C1=NC(=[N+](CC)CC)c2ccccc21`: “inactive”.
Consider `Cc1cccc([C@H](C)c2cnc[nH]2)c1C`, for which the AC50 is 0.158 µM (active).
Regarding `CCN(CC)CCn1ncc2c(N)ncnc21`, the activity, negative = inhibition is -6.29% [at 11.4 µM] (inactive).
Turning to `O=C(Nc1cccc2ccccc12)c1nn(C23CC4CC(CC(C4)C2)C3)cc1Br`, the activity, negative = inhibition entry was “inactive”.
Take `C[C@H](NC(C)(C)C)C(=O)c1cccc(Cl)c1`: the activity, negative = inhibition result is “inactive”.
For `CCN1C[C@]2(C)CC[C@@H](O)[C@]34[C@@H]5CC6[C@@H](OC)C[C@@](O)([C@H]5[C@@H]6O)[C@@H](C[C@@H]23)[C@H]14`, the activity, negative = inhibition entry was “inactive”.
Consider `Nc1ccccc1O.O.O=C(O)[C@H]1[O][Sb][O][C@H]1C(=O)O`, for which the activity, negative = inhibition is -6.7% [at 11.4 µM] (inactive).
`CCN1C[C@@]2(COC)[C@H]3[C@@H](OC)[C@H]4C1[C@@]3([C@H](OC)C[C@@H]2O)[C@H]1C[C@@]2(O)[C@@H](OC(=O)c3ccccc3)[C@@H]1[C@@]4(OC(C)=O)[C@H](O)[C@@H]2OC`: the activity, negative = inhibition entry is “inactive”.
Same read-out and setting: the same measure for `c1csc(CN2CCC3(CCNCC3)CC2)n1`: “inactive”; for `Cc1cc(NC(=O)CCC(=O)N2CCC3(CC2)OCCO3)no1`: “inactive”.
Consider `N[C@H](Cn1ccc(=O)[nH]c1=O)C(=O)O`, for which the activity, negative = inhibition result was “inactive”.
Take `C=C[C@H]1CN2CC[C@@H]1C[C@H]2[C@@H](O)c1ccnc2ccccc12`: the activity, negative = inhibition result is “inactive”.
In the case of `CCCN(CCC)[C@@H]1CCc2ccc(O)cc2C1`, the activity, negative = inhibition result is “inactive”.
Still for that read-out and setting: under `CCN1C[C@]2(COC)CC[C@H](O)[C@@]34[C@@H]5C[C@H]6[C@@H](OC)[C@H]5[C@](O)(C[C@@H]6OC)[C@@](O)([C@@H](OC)[C@H]23)[C@@H]14` stands -10.2% [at 25.6 µM] (inactive).
Same read-out and setting: the same measure for `CNC[C@H](O)c1ccc(O)cc1`: -13% [at 25.6 µM] (inactive); for `CNC(=S)NC1CC2CCCC(C1)N2CC(C)C` (stereo not given): “inactive”.
Turning to `NCCc1c[nH]c2ccc(C(N)=O)cc12`, the activity, negative = inhibition entry was “inactive”.
In the case of `Cn1c(O)c(C(=N)COc2ccccc2)c(=O)n(C)c1=O`, the activity, negative = inhibition entry is “inactive”.
In the case of `CCOC(=O)c1ncn2c1[C@H]1CCCN1C(=O)c1cc(OC)ccc1-2`, the activity, negative = inhibition entry was “inactive”.
Still for that read-out and setting: under `Nc1ncnc2c1ncn2[C@@H]1O[C@@H](COP(=O)(O)CP(=O)(O)OP(=O)(O)O)[C@H](O)[C@@H]1O` stands “inactive”.
With `C(=NC12CN3CN(CN(C3)C1)C2)c1cccs1`, the activity, negative = inhibition entry was “inactive”.
Turning to `CCC(COC(=O)NC)NC(=O)Oc1ccccc1` (stereo not given), the activity, negative = inhibition result was “inactive”.
Regarding `C[C@]12N[C@@H](Cc3ccccc31)c1ccccc12`, the activity, negative = inhibition entry was “inactive”.
Consider `CN(N=O)C(=O)N[C@H]1[C@@H](O)[C@H](O)[C@H](CO)O[C@@H]1O`, for which the activity, negative = inhibition is -4.4% [at 25.6 µM] (inactive).
On to `CCCCC/C=C\C/C=C\C/C=C\C/C=C\CCCC(=O)Nc1ccc(O)cc1`, for which the AC50 was 5.01 µM (active).
With `O=[N+]([O-])O[C@H]1CO[C@H]2[C@H]1OC[C@@H]2O[N+](=O)[O-]`, the activity, negative = inhibition is -2.14% [at 25.6 µM] (inactive).
Take `CN1CCN(C(=O)O[C@@H]2c3nccnc3C(=O)N2c2ccc(Cl)cn2)CC1`: the activity, negative = inhibition entry is “inactive”.
Take `CN1CC[C@@]2(CCCN(C(=O)Oc3ccccc3)C2)C1`: the half-maximal activity concentration (AC50) was 12.6 µM (active).
With `O=C(CN1CCCCC1)Nc1ccc(Br)cc1C(=O)c1ccccc1Cl`, the activity, negative = inhibition was -0.765% [at 2.29 µM] (inactive).
Regarding `CCCCN1C(=O)C(C2c3ccccc3C(=O)N2Cc2ccccc2)C(=O)NC1=S` (stereo not given), the AC50 is 2.51 µM (active).
For `O=C1CS[C@@H](c2ccccc2Cl)c2cc(Cl)ccc2N1`, the activity, negative = inhibition result is “inactive”.
The same measure, in the same setting: under `Cc1ccc(C(=O)C2C(=O)c3ccccc3C2=O)cc1` stands -18.3% [at 11.4 µM] (inactive).
For the compound `Nc1ccc(CCN2CCN(c3cccc(C(F)(F)F)c3)CC2)cc1`, the AC50 was 7.94 µM (active).
Turning to `CCCN(CCC)C1Cc2cc(OC)c(OC)cc2C1`, the activity, negative = inhibition entry is “inactive”.
`O=C(O)CC[N+](=O)[O-]`: the activity, negative = inhibition result was “inactive”.
Turning to `CC(C)N[C@@H](C)Cc1ccc(I)cc1`, the activity, negative = inhibition entry was “inactive”.
On to `CCN(CC)c1ccc(/C=C2/C(=O)NC(=O)N(CC3CCCO3)C2=O)cc1` (stereo not given), for which the activity, negative = inhibition result is “inactive”.
In the case of `O=NN(Cc1ccc(Cl)cc1)[C@@H](C(=O)O)c1ccccc1`, the activity, negative = inhibition was -7.56% [at 11.4 µM] (inactive).
For `C[C@H](Br)C(=O)N[C@H](CO)C(=O)O`, the activity, negative = inhibition is 8.21% [at 11.4 µM] (inactive).
In the case of `NC[C@@H](CC(=O)O)c1ccc(Cl)cc1`, the activity, negative = inhibition result is “inactive”.
Take `CC(C)CC(=O)C[C@H](O)C(Cl)(Cl)Cl`: the activity, negative = inhibition was 1.61% [at 11.4 µM] (inactive).
`C/C=C1\C[C@H](C)[C@@](O)(CO)C(=O)OCC2=CCN3CC[C@@H](OC1=O)[C@@H]23`: the activity, negative = inhibition result was “inactive”.
For the compound `NCCCNCCSP(=O)(O)O`, the activity, negative = inhibition entry was “inactive”.
With `Cn1c(O)c(C(c2ccccn2)c2c(O)n(C)c(=S)[nH]c2=O)c(=O)[nH]c1=S`, the activity, negative = inhibition result is “inactive”.
`CCCN(CCC)[C@@H]1CCc2cccc(O)c2C1`: the activity, negative = inhibition entry was “inactive”.
As to `COC(=O)C1=CCCN(C)C1`, the activity, negative = inhibition entry is “inactive”.
With `c1ccc2c(c1)[I+]c1ccccc1-2`, the AC50 was 3.16 µM (active).
As to `O=c1[nH]c(=O)n(CCc2ccc(F)cc2)c(O)c1C=NCCCN1CCOCC1`, the AC50 was 11.2 µM (active).
Turning to `CC1(C)CCC(C)(C)c2c1ccc(O)c2Cc1c(O)ccc2c1C(C)(C)CCC2(C)C`, the activity, negative = inhibition was -26.4% [at 11.4 µM] (inactive).
Take `CC(C)(C)C(=O)CP(=O)(O)O`: the activity, negative = inhibition was -7.32% [at 11.4 µM] (inactive).
Turning to `O=C1CC[C@@]2(O)[C@H]3Cc4ccc(O)c5c4[C@@]2(CCN3CC2CC2)[C@@H]1O5`, the activity, negative = inhibition entry is “inactive”.
As for `C[C@H](c1ccccc1)N1CCN([C@@H](C)c2ccccc2)CC1`, the activity, negative = inhibition was -13.4% [at 11.4 µM] (inactive).
Regarding `NN=C(N)N`, the activity, negative = inhibition result is “inactive”.

Source of the values: PubChem BioAssay AID1851 (National Center for Advancing Translational Sciences (NCATS), 2009).
